# Assay results: PubChem BioAssay (NCATS)
# Records with an inconclusive call do not appear. A number with no mark means an inactive call. The source made the active and inactive calls. Calls follow the shape of the dose curve; as a rule, active = well fitted cell-killing curve with a large enough effect; inconclusive = small, poorly fitted or top-dose-only effect, or effect the other way; inactive = no such curve, though single readings can be large or run the other way.
# Assay: Quantitative High-Throughput drug screen in 47 multiple myeloma cell lines against the NCATS MIPE library collection: PE2_PLB cell viability assay (AID 1919869); also: nearly all actives have a fitted effect of over 35% in size
# Conditions: PE2_PLB myeloma cells viability, ATP luminescence, 48 h; series mostly up to 45.8 µM; viability (% of control): at the top concentration
# In short: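 500 cells/well per myeloma line exposed to pinned MIPE 4.0 compounds for 48 h at 37 °C, 5% CO2. Viability read as ATP by CellTiter-Glo luminescence, normalised to DMSO-only (100%) and media-only (0%) wells.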
# Potency is read from the fitted curve at half-maximal effect.
SMILES,viability (% of control),Potency
CN1C(=O)CCS(=O)(=O)C1c1ccc(Cl)cc1 (centres undefined),93%,–
CC(C)c1cccc(C(C)C)c1O,152%,–
COc1cc(OC)c(OC)cc1C=O,112%,–
C[C@]12CC[C@H]3[C@@H](CC[C@@]45O[C@H]4C(O)=C(C#N)C[C@]35C)[C@H]1CC[C@H]2O,127%,–
CC(NC(C)(C)C)C(=O)c1cccc(Cl)c1 (centres undefined),98.3%,–
O=C(O)CCCc1ccc(N(CCCl)CCCl)cc1,102%,–
CC(C)C[C@H](CN)CC(=O)O,112%,–
CCC1(c2ccc(N)cc2)CCC(=O)NC1=O (centres undefined),109%,–
C[C@](O)(CS(=O)(=O)c1ccc(F)cc1)C(=O)Nc1ccc(C#N)c(C(F)(F)F)c1,–,0.662 µM (active)
C[C@]12CC[C@@H]3c4ccc(OC(=O)N(CCCl)CCCl)cc4CC[C@H]3[C@@H]1CC[C@@H]2OP(=O)(O)O,106%,–

# Assay: Quantitative High-Throughput drug screen in 47 multiple myeloma cell lines against the NCATS MIPE library collection: PCM6_Riken cell viability assay (AID 1919870); also: nearly all actives have a fitted effect of over 30% in size
# Conditions: CellTiter-Glo ATP, 48 h; series mostly up to 45.8 µM; viability (% of control): at the top concentration
# Source text: PI: Beverly A. Mock Ph.D.
# Laboratory of Cancer Biology and Genetics,
# Center for Cancer Research, National Cancer Institute,
# National Institute of Health, Bethesda, Maryland
# Drug resistance and disease progression are common in multiple myeloma (MM) patients, underscoring the need for new therapeutic combinations. […] We hypothesized that effective combinations would reduce MYC expression and enhance p16 activity. […] These preclinical data identify potentially useful drug combinations for evaluation in drug-resistant MM and reveal potential mechanisms of combined drug sensitivity.
# Described herein is the primary MIPE qHTS used to cherrypick compounds. Validated compounds were then further tested for potential synergistic activiy.
# [1] Peat TJ, Gaikwad SM, Dubois W, Gyabaah-Kessie N, Zhang S, Gorjifard S, Phyo Z, Andres M, Hughitt VK, Simpson RM, Miller MA, Girvin AT, Taylor A, Williams D, D'Antonio N, Zhang Y, Rajagopalan A, Flietner E, Wilson K, Zhang X, Shinn P, Klumpp-Thomas C, McKnight C, Itkin Z, Chen L, Kazandijian D, Zhang J, Michalowski AM, Simmons JK, Keats J, Thomas CJ, Mock BA. Drug combinations identified by high-throughput screening promote cell cycle transition and upregulate Smad pathways in myeloma. Cancer Lett. 2023 Aug 1;568:216284. doi: 10.1016/j.canlet.2023.216284. Epub 2023 Jun 24. PMID: 37356470; PMCID: PMC10408729.
# SEQUENCE No. (e.g., 1, 2, 3, etc.); […] (e.g., Cells, Incubation, Reagent, etc.); VALUE and DESCRIPTION.
# 1; Cells; 5 uL; white, solid bottom 1536-well Greiner assay plate.
# 2; Compounds; 23 nL; Kalypsis pin tool (Wako USA) equipped with a 1536-well pin head to transfer to the assay plates.
# 3; Incubation; 48 hours; 37C incubation.
# 4; Reagent;5uL; CellTiter Glo (Promega).
# 5; Detector; 425V; Luminescence; Viewlux PerkinElmer.
# NOTES (numbers refer to Sequence numbers above)
# 1. The cell-based screening methods employed in this study were like those previously published. Briefly, the corresponding myeloma cell lines were screened in 1,536-well plates with 500 cells, 5-uL per well for inhibition of cell viability (assessed by measuring ATP levels with CellTiterGlo).
# 2. NCATS MIPE 4.0 library of approved and investigational drugs were added using the Kalypsis pin tool. Wells treated with DMSO only for 100% viability and media only for 0% viability were used as controls.
# 3. The assay plates were covered and incubated for 48 hours in a 37C, 5% CO2 incubator with controlled humidity.
# 4. After 48 hours, CellTilter-GloTM luminescent substrate mix (Promega) reagent was added to the assay plate and plates we incubated for 5 min at room temperature.
# 5. Signal was measured as median relative luminescence units on a ViewLux (PerkinElmer) multiplate reader.
# [1] Heske CM, Davis MI, Baumgart JT, Wilson K, Gormally MV, Chen L, Zhang X, Ceribelli M, Duveau DY, Guha R, Ferrer M, Arnaldez FI, Ji J, Tran HL, Zhang Y, Mendoza A, Helman LJ, Thomas CJ. Matrix Screen Identifies Synergistic Combination of PARP Inhibitors and Nicotinamide Phosphoribosyltransferase (NAMPT) Inhibitors in Ewing Sarcoma. Clin Cancer Res. 2017 Dec 1;23(23):7301-7311. doi: 10.1158/1078-0432.CCR-17-1121. Epub 2017 Sep 12. PMID: 28899971; PMCID: PMC6636827.
SMILES,viability (% of control),Potency
CN1C(=O)COc2c(C(=O)NC3CN4CCC3CC4)cc(Cl)cc21 (centres undefined),103%,–
CN1C(=O)CCS(=O)(=O)C1c1ccc(Cl)cc1 (centres undefined),91.7%,–
CC(C)c1cccc(C(C)C)c1O,138%,–
COc1cc(OC)c(OC)cc1C=O,99.1%,–
C[C@]12CC[C@H]3[C@@H](CC[C@@]45O[C@H]4C(O)=C(C#N)C[C@]35C)[C@H]1CC[C@H]2O,110%,–
CC(NC(C)(C)C)C(=O)c1cccc(Cl)c1 (centres undefined),119%,–
O=C(O)CCCc1ccc(N(CCCl)CCCl)cc1,–,16.6 µM (active)
C[C@](O)(CS(=O)(=O)c1ccc(F)cc1)C(=O)Nc1ccc(C#N)c(C(F)(F)F)c1,–,0.662 µM (active)
C[C@]12CC[C@@H]3c4ccc(OC(=O)N(CCCl)CCCl)cc4CC[C@H]3[C@@H]1CC[C@@H]2OP(=O)(O)O,142%,–
